This is a sample that favours compounds with a hit; in the whole collection about 4.1% have one here.
CSC inhib – cancer stem cell inhibition | inhibition, % at 7.5 µM | hit rate 1.1% among 300,000 | AID 2717 | cancer stem cell-like cells viability, luminescence; in the data active means inhibition above about 75%; tested in HMLE shEcad cells
Mdm2-MdmX inh – inhibitors of human Mdm2/MdmX interaction; inhibition, % at 8 µM; O15151+Q00987; SaOS-2 split-luciferase Mdm2/MdmX complementation, luminescence; AID 485346; hit rate 3% among 330,000;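 active means inhibition of at least 50% at 8 µM in the primary screen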
Target sequence (O15151 whole entry, looked up): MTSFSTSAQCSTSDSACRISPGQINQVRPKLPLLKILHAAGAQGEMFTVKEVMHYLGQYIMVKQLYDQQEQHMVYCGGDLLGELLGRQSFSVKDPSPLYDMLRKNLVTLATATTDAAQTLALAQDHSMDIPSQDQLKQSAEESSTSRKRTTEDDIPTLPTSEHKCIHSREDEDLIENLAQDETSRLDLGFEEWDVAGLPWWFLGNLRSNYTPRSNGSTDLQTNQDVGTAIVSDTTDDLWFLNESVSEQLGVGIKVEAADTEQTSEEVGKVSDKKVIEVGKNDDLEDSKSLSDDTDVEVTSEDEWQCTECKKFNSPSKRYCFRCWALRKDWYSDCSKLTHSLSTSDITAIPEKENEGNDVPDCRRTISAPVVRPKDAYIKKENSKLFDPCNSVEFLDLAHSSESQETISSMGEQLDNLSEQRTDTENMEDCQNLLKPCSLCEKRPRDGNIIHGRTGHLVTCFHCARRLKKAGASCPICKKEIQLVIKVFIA
Target sequence (Q00987 whole entry, looked up): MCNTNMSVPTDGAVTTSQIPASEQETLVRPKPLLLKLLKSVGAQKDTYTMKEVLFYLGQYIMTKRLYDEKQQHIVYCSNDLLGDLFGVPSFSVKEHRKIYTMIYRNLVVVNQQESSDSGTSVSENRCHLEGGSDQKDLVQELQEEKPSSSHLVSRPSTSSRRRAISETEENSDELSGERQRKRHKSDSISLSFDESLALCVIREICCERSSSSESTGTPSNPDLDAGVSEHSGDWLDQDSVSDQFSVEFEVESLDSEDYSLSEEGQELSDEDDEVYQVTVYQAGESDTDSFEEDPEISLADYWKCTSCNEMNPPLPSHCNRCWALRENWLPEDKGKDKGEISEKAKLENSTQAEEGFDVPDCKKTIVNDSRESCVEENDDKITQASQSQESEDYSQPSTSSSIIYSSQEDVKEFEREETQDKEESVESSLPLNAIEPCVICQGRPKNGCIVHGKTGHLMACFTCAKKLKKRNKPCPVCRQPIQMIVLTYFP
Bfl-1 A1 inh – inhibitors of the anti-apoptotic protein A1, read as caspase activation | hit rate 0.066% among 330,000 | MEF A1-2A-BIM cells, Caspase-Glo 3/7 luminescence, 3 h; percent of clofoctol response, vehicle zero | caspase activation, % (test concentration not listed) | AID 2462;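 active means over half of replicate activation scores above 10%, or exactly half above 10 with the replicate mean above 10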
Beta apoptosis – blocks beta cell apoptosis; INS-1E cytokine-induced death, ATP luminescence, 48 h; percent of positive-control rescue, neutral wells zero; protection from apoptosis, % (test concentration not listed); hit rate 0.8% among 300,000; AID 435005;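 active means Every replicate reaches about 75%, or at least half do and their mean reaches it too, limit read from the data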;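 further: 0% = cytokine-treated negative control wells and 100% = positive control rescue; higher means more ATP so stronger rescue from cytokine killing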
aSyn 5UTR inh – MLPCN primary screen, SNCA 5' untranslated region; alpha-synuclein 5'UTR reporter, inhibitor activity; inhibition, % (tested at 7.5 µM); hit rate 0.82% among 300,000; in the data active means inhibition above about 60%;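 further: H4 neuroglioblastoma cells stably carrying SNCA 5'UTR luciferase fusion; 0% = DMSO wells and 100% = positive control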
Mdm2 MdmX conf – confirmation of human Mdm2/MdmX interaction inhibitors | shares compounds with Mdm2-MdmX inh | Mdm2-MdmX binding, luminescent assay | inhibition, % at 8 µM | hit rate 55% among 10,000; in the data active means inhibition above about 40%
Full FLuc ctr – inhibits full-length luciferase, flagging false Mdm2/MdmX hits; shares compounds with Mdm2-MdmX inh; SaOS-2 full-length luciferase counterscreen, luminescence; inhibition, % at 8 µM; hit rate 77% among 6,200; AID 504607;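 active means mean inhibition at 8 µM reaching about 37%, which flags the compound as non-specific, limit read from the data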;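 further: p53-null SaOS-2 cells with luciferase driven by a doxycycline-inducible promoter; compound on cells about two nights before reading with doxycycline added after day one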
* = called active by the depositor; / = no result given.

SMILES	CSC inhib	Mdm2-MdmX inh	Bfl-1 A1 inh	Beta apoptosis	aSyn 5UTR inh	Mdm2 MdmX conf	Full FLuc ctr
Fc1cccc(F)c1/C=C/c1ccc2ccccc2n1	28	-174	-5	6	4	/	/
O=C(Nc1nc2ccccc2s1)c1cc(-c2ccco2)nc2ccccc12	/	66*	0	-3	11	45*	55*
COc1ccc(NC(=O)c2cc(-c3ccc4c(c3)OCO4)on2)cc1OC	11	68*	-1	4	-24	45*	97*
CCN(CC)CCN(C(=O)CCS(=O)(=O)c1ccccc1)c1nc2cc(C)cc(C)c2s1	-2	8	0	15	-9	/	/
O=C(CN1C(=O)/C(=C/c2ccc(Cl)cc2)SC1=S)NC1C=CS(=O)(=O)C1 (stereo not given)	-1	15	1	3	-35	/	/
Cc1ccc(C)c(S(=O)(=O)Nc2ccc(O)c(C(=O)O)c2)c1	4	6	0	-5	15	/	/
Cc1c(Cl)c(C(=O)N2CCCCCC2)nn1C	/	8	0	-3	-3	/	/
CCCCC(=O)NC(c1ccc(Cl)cc1)c1ccc2cccnc2c1O (stereo not given)	153*	77*	0	97*	56	86*	11
Cc1ccc(NC(=O)c2ccc(NCCCN3CCC(C)CC3)c([N+](=O)[O-])c2)cc1F	-1	60*	0	1	16	55*	47*
Cc1cccc(OC(C)C(=O)NC2CCS(=O)(=O)C2)c1C (stereo not given)	-8	13	0	-1	-5	/	/
COc1cccc(NC(=O)CN(C)C(=O)C(Sc2ccccc2)c2ccccc2)c1 (stereo not given)	/	-3	/	/	/	/	/
Cc1ccc2c(c1)[C@H]1[C@H](CO2)[C@H](c2ccccc2)[C@]2(C)C(=O)Nc3cc(F)ccc3C(=O)N12	/	58*	-1	19	/	30	/
NC(=O)c1ccc(NC(=O)CCN=C2NS(=O)(=O)c3ccccc32)cc1	-5	7	1	-7	11	/	/
O=C(Nc1ccc(NC(=O)C2CC2)cc1)c1cccs1	-1	-33	-6	5	-169	/	/
COCCCn1cnnc1SC(C)C(=O)Nc1ccc(S(=O)(=O)N2CCOCC2)cc1 (stereo not given)	-8	12	1	-3	/	/	/
COc1cc(/C=N\NC(=O)c2ccc(-c3ccccc3)cc2)ccc1OCC(N)=O	-5	50*	0	5	27	31	/
CCCCc1cc(=O)oc2cc(OC(C)C(=O)NCCN3CCOCC3)c(Cl)cc12 (stereo not given)	12	17	1	6	1	/	/
Cn1c(/C=C/c2ccc([N+](=O)[O-])o2)nc2ccccc2c1=O	110*	91*	1	106*	98*	70*	53*
COc1ccccc1-[n+]1c(C)cc(/C=C2\Sc3ccccc3N2C)cc1C	68	82*	0	110*	53	89*	59*
COc1ccc(/C=c2/sc3n(c2=O)C(c2ccccc2OC)C2=C(N=3)c3ccccc3CC2)cc1O (stereo not given)	64	70*	-1	30	94*	87*	30
Cc1nn(-c2ccccc2)c(C)c1/C=N/NC(=O)c1cc(C(C)(C)C)[nH]n1	3	17	-1	-6	-3	/	/
Cc1cccc(CN2CCCC(C(=O)N3CCCCC3)C2)c1 (stereo not given)	-13	-13	-1	-1	5	/	/
CCN1CCN(c2ccc(S(=O)(=O)N3CCCCC3)cc2NC(=O)c2cc3ccccc3o2)CC1	-4	62*	0	5	-24	23	/
CCOc1ccc(Oc2c(/C=N/NC(=O)COc3ccccc3OC)c(C)nn2-c2ccccc2)cc1	17	56*	-1	8	14	1	/
COc1ccc(NC(=O)c2sc3nc(C)nc(N4CCN(c5ccccn5)CC4)c3c2C)cc1Cl	9	51*	0	6	17	2	/
SMILES	CSC inhib	Mdm2-MdmX inh	Bfl-1 A1 inh	Beta apoptosis	aSyn 5UTR inh	Mdm2 MdmX conf	Full FLuc ctr
COc1ccc(-c2oc3ncnc(NCCCN(C)C)c3c2-c2ccc(OC)cc2)cc1	9	97*	2	8	13	42*	29
COc1ccc(C(=O)C2CCCN(C(=O)c3cc(C4CC4)[nH]n3)C2)c(C)c1 (stereo not given)	13	18	0	3	-14	/	/
CCCNC(=O)c1ccc2c(=O)c(O)c(-c3ccsc3)[nH]c2c1	6	57*	3	8	87*	23	/
COC/C=C/C1=CC2=CC(=O)C(C)(OC(=O)c3cnc4ccccc4n3)C(=O)C2=CO1 (stereo not given)	6	14	0	3	10	/	/
CC(=O)c1c(C)n(-c2ccc(Br)cc2)c2ccc(O)cc12	-14	42	1	-10	-13	/	/
Cn1c2ccccc2c(=O)c2ccc(C#CC3(O)CCCCC3)cc21	59	83*	-2	13	37	75*	146*
O=C(CCl)N(c1ccccc1)c1c[nH]c2ccccc12	59	100*	2	-32	30	99*	52*
COc1cccc(CN2CC(C(=O)NCCc3ccccc3C(F)(F)F)CCC2=O)c1 (stereo not given)	-3	5	-1	-1	-14	/	/
O=C1NCCN1c1ncc([N+](=O)[O-])s1	-5	19	2	5	/	/	/
CCCC(=O)Nc1nc2ccc(NC(=O)c3ccccc3F)cc2s1	39	55*	0	37	37	56*	74*
CCc1cc(=O)oc2c3c(cc(OCC(=O)NCCN4CCOCC4)c12)OC(C)(C)CC3	40	7	1	1	15	/	/
CCOc1ccc(NC(=O)CC(=O)Nc2ccc(OCC)cc2)cc1	-6	4	0	-4	-15	/	/
CCOC(=O)c1c2c(n(C)c1C)C(=O)C(=O)c1ccc(Br)cc1-2	121*	95*	0	57	110*	98*	48*
Cn1c(Oc2ccc3c(c2)OCO3)nc2c1c(=O)n(Cc1ccccc1)c(=O)n2C	7	62*	0	9	7	22	/
CC1CCN(C(=O)c2ccc(S(=O)(=O)Cc3cccc(F)c3)c([N+](=O)[O-])c2)CC1	/	56*	0	/	-39	50*	72*
Cc1cccc(Nc2nnc(SCC(=O)NC(=O)Nc3ccc4c(c3)OCCO4)s2)c1	18	91*	-2	0	-95	24	/
CC(C)(C)C1CCC2(CC1)C(C#N)=C(SCC(=O)Nc1ccccc1)NC(=O)C2C#N (stereo not given)	66	92*	1	45	8	75*	59*
Cc1ccc(S(=O)(=O)N2CCCCC2)cc1NC(=O)Cn1ncc(Cl)c(Cl)c1=O	90*	97*	0	-20	/	99*	55*
Cc1ccc(CC(=O)Nc2nc3c(s2)CCCC3)cc1	2	87*	-1	2	-9	79*	37*
Cn1nc(C(=O)NNC(=O)C(CCC(N)=O)NS(=O)(=O)c2ccc(Cl)cc2)c2ccccc2c1=O (stereo not given)	/	23	1	0	/	/	/
Cc1c(Cl)cccc1NC(=O)CCN1C(=O)C2CC=CCC2C1=O (stereo not given)	-8	-4	1	1	-9	/	/

High-throughput results deposited in PubChem BioAssay by several laboratories.
